S2 tox = cell viability loss in ATXN counter-screen. S2 cells (HEK-293 line with an ATXN2-luciferase reporter) viability, CellTiter-Fluor protease fluorescence, 24 h. Potency, µM (series often up to 56.7 µM), most hits filed as cytotoxic. hit rate 0.49% among 400,000; also: nearly all actives have a fitted effect of over 40% in size
HepG2 tox = kills HepG2 cells in TGF-b inhibitor counter-screen; HepG2 CAGA-GFP viability, ATP luminescence, 18 h; Potency, µM (highest dose often 46.1 µM), hits mostly cytotoxic; hit rate 0.76% among 410,000; AID 588856
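CellTiter-Glo luminescence gave cytotoxicity after 18 hours at 37 degrees C. The cells were HepG2 CAGA-GFP in 1% FBS DMEM, stimulated with 500 pg/mL TGF-beta after compound addition. %Activity was normalised to no-cell wells (complete cell-killing) and DMSO (no toxicity), and curves were fitted and classified.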
TGFb inhibitor = TGF-b pathway inhibition; HepG2 CAGA-GFP TGF-b/SMAD3 reporter, GFP fluorescence, 18 h; TGF-beta stimulated, 500 pg/mL final; Potency, µM (top dose mostly 46.1 µM), most hits filed as inhibitors; hit rate 1.2% among 410,000; also: nearly all actives have a fitted effect of over 65% in size
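TGF-beta reporter screen: HEPG2 CAGA-GFP, 1% FBS, 500 pg/mL TGF-beta final, 18 h; per-cell GFP summed per well; curves fitted and categorized by class.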
ATXN2 expr inh = ATXN2 expression inhibition. AID 1745845. Potency, µM (series often up to 57 µM), actives largely listed as inhibitors. hit rate 0.72% among 360,000. HEK-293 ATXN2-luciferase reporter, luminescence, 24 h; also: nearly all actives have a fitted effect of over 55% in size
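ATXN2-luciferase reporter cells (luciferase flanked by upstream and downstream ATXN2 gene portions) were treated 24 h at 37 °C with compounds at up to 57 uM. SteadyGlo luminescence gave expression; GF-AFC fluorescence gave viability.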
D3 ag = activates the human D3 dopamine receptor | max activation, % | D3R DiscoveRx beta-arrestin cells, luminescence, 90 min | AID 652048 | hit rate 0.58% among 410,000; in the data active = max activation above about 30%
Target sequence (P35462 whole entry, looked up): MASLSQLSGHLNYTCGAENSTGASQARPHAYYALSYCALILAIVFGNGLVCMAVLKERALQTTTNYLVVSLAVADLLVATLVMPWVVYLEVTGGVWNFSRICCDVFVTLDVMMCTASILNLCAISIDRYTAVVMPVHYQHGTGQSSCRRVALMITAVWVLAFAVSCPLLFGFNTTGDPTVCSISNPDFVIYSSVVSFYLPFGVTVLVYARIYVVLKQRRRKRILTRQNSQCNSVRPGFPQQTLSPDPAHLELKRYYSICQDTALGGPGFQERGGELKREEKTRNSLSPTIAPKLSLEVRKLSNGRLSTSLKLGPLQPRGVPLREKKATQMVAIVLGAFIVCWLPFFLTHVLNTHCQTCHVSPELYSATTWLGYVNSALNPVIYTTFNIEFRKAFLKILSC
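Agonist mode: compounds and dopamine controls were applied to plated cells for 90 min at 37 degrees C after an overnight attachment at 1500 cells/well. Luminescent read-out followed 30 - 60 minutes at room temperature with DiscoveRx detection reagent.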
D3 antag = blocks the human D3 dopamine receptor; P35462; hit rate 2.5% among 360,000; D3R cells, DiscoveRx beta-arrestin luminescence, antagonist mode; active compounds read low; max response, negative = inhibition, %; in the data active = max response below about -50%; inconclusive = no clear call, values can overlap the other calls
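Cells expressing the human receptor were seeded at 1500 cells/well, incubated overnight at 37 degrees C in 5% CO2, then exposed to library compounds with dopamine controls for 90 minutes at 37 degrees C before luminescent detection.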
Each line names hits and unclear results; the compound was inactive in the other large screens; ! = repeats disagree. Rows were chosen to be rich in hits. Some 4.7% of all compounds tested hit in one or more screens of this group. Unless noted, calls follow the shape of the dose curve; as a rule, active = well fitted curve in the direction sought with a large enough effect; inconclusive = small, poorly fitted or top-dose-only effect, or another doubt; inactive = no such curve, though single readings can be large; an effect the other way counts as inactive or inconclusive.

CCOc1ccccc1NC(=O)C(CC)n1c(C(=O)OC)cc2occc21 (stereo unspecified)	TGFb inhibitor inconclusive (no result: D3 antag)
COc1ccc(NC(=O)Cn2c(=O)n(CCCC(=O)NCc3ccccc3OC)c(=O)c3ccccc32)cc1Cl	none (no result: D3 antag)
CCCC(=O)Nc1sc(C(=O)OC)c(C)c1C(N)=O	D3 antag -125
CC(C)[C@H]1CN=C2N(C[C@H](C)NC(=O)CCC3CCCCC3)[C@H](Cc3ccc(O)cc3)CN21	S2 tox inconclusive, D3 antag -94
CCCN1CCC(=O)N(CCSc2ccccc2)CC1	none
COc1ccccc1OCC(=O)NCC(c1ccc(Cl)cc1)N1CCCCC1 (stereo unspecified)	S2 tox inconclusive (no result: D3 antag)
Cc1noc2ncnc(N3CCCC(C(=O)Nc4cccc(C(F)(F)F)c4)C3)c12 (stereo unspecified)	TGFb inhibitor inconclusive, ATXN2 expr inh 20µM (no result: S2 tox, D3 antag)
C#CC(=O)N(c1cccc(OC)c1)C(C(=O)NC1CCCC1)c1cccs1 (stereo unspecified)	S2 tox 1.6µM, HepG2 tox 8.9µM, TGFb inhibitor 22µM, ATXN2 expr inh 1.6µM, D3 antag -63
COc1ccc(CN2C3CCCC2CC(NC(=O)Nc2ccccc2C)C3)cc1 (stereo unspecified)	D3 antag -92
COc1ccc(CSc2ccc(-c3nc4ccccn4c3NCc3ccccc3)cc2OC)cc1	TGFb inhibitor inconclusive
CN(C)CCOc1ccccc1Cc1ccccc1	D3 antag -74.5
Cc1ccc(S(=O)(=O)CC(O)COc2ccc(F)cc2Cl)cc1 (stereo unspecified)	D3 antag -64
CCOC(=O)c1c(-c2ccccc2)oc2ccc(NS(=O)(=O)c3ccc(C(C)C)cc3)cc12	S2 tox inconclusive, TGFb inhibitor inconclusive (no result: D3 antag)
Cc1cc(C)n(-c2cc(N3CCN(S(=O)(=O)c4ccc5ccccc5c4)CC3)ccc2[N+](=O)[O-])n1	TGFb inhibitor inconclusive, D3 antag -55.1
O=C(NCC(c1ccco1)S(=O)(=O)c1ccc(Cl)cc1)c1ccc(C(F)(F)F)cc1 (stereo unspecified)	TGFb inhibitor 16µM (no result: S2 tox, ATXN2 expr inh, D3 antag)
COc1ccc(C(=O)C2CCN(CC(=O)Nc3cc(C)cc(C)c3)CC2)cc1	none
C=C(CN(C)C)C(=O)c1ccc(C)cc1C	S2 tox inconclusive, TGFb inhibitor inconclusive, D3 antag -88
CCCN(CCC)CCc1cccc2c1CC(=O)N2	D3 ag 81 (no result: HepG2 tox, TGFb inhibitor, D3 antag)
CC(C)C(=O)N[C@H]1CCC2C3CC=C4C[C@@H](O)CC[C@]4(C)C3CC[C@@]21C (stereo partly specified)	none
O=C(c1cccc(Cl)c1)N1CCC2CC1c1cc(-c3ccccc3)ccc12 (stereo unspecified)	TGFb inhibitor inconclusive
CCN(CC)CCNC(=O)C(=O)NCC(c1ccc2c(c1)OCO2)N1CCOCC1 (stereo unspecified)	none (no result: S2 tox, ATXN2 expr inh, D3 antag)
Cc1cccc(Nc2nc(N)nc(CCl)n2)c1C	S2 tox inconclusive, TGFb inhibitor 14.1µM, ATXN2 expr inh 1µM
Cn1c(=O)c2c(nc(N3CCOCC3)n2Cc2cccc(Br)c2)n(C)c1=O	none (no result: D3 antag)
CC(C)(C)C(C(=O)NCc1ccccc1)N1CCN(CCN2CCOCC2)CC1 (stereo unspecified)	D3 antag -64 (no result: S2 tox, HepG2 tox, TGFb inhibitor, ATXN2 expr inh)
CC(C)Cn1c(N)c(C(=O)COC(=O)Cc2cccs2)c(=O)n(C)c1=O	none
Nc1nc(CCl)nc(Nc2ccccc2)n1	TGFb inhibitor inconclusive, ATXN2 expr inh inconclusive (no result: S2 tox)
CC1CCCN(C(=O)CSc2nnc(-c3cccnc3)n2C2CCCCC2)C1 (stereo unspecified)	TGFb inhibitor inconclusive
O=C(N/N=C\c1c(O)ccc2ccccc12)c1ccc(Cn2cccn2)o1	ATXN2 expr inh 3.5µM
CCC[C@@H](CN[C@@H](CNC)[C@H](C)CC)NCC1CCC(C(C)(C)C)CC1 (stereo partly specified)	TGFb inhibitor inconclusive, ATXN2 expr inh inconclusive (no result: S2 tox)
O=C(NC1CCCCC1)C(c1ccnc2ccccc12)n1c(=O)c(-c2ccccc2)nc2ccccc21 (stereo unspecified)	D3 antag -68.0 (no result: S2 tox, HepG2 tox, TGFb inhibitor, ATXN2 expr inh)
COc1ccc(Nc2ncc(C(=O)Nc3ccc(F)cc3F)c3ccccc23)cc1	S2 tox inconclusive, TGFb inhibitor 13µM (no result: D3 antag)
Cc1ccc(OCC(=O)Nc2nnc(S(=O)(=O)N3CCc4ccccc43)s2)cc1	TGFb inhibitor inconclusive (no result: D3 antag)
COC(=O)c1ccccc1NC(=O)c1ccc2c(c1)CCN2S(=O)(=O)c1ccc(C)cc1	none (no result: D3 antag)
c1ccc(N2CCN(Cc3ccnc4ccccc34)CC2)cc1	S2 tox inconclusive
N#Cc1c(N)nc2c(c1-c1cccc(O)c1)CCCCCC2	S2 tox inconclusive, TGFb inhibitor inconclusive, ATXN2 expr inh inconclusive
CCOC(=O)c1ccc(N2C(=O)c3[nH]nc(-c4ccc(C)cc4)c3C2c2ccc(O)cc2)cc1 (stereo unspecified)	S2 tox inconclusive, TGFb inhibitor inconclusive, ATXN2 expr inh inconclusive (no result: D3 antag)
O=C(Nc1nnc(-c2ccc(Cl)cc2)o1)c1nc2ccccc2s1	D3 antag -74
CCOc1ccc(-n2c(=O)c3sc4ccccc4c3n(Cc3ccc(F)cc3)c2=O)cc1	none (no result: D3 antag)
Cc1ccc2c(c1)[C@@H]1[C@H](CO2)[C@H](c2ccccc2)[C@@]2(C)C(=O)N[C@H](C)C(=O)N12	D3 ag 31
CC(=O)N1CCOc2cc(S(=O)(=O)NCc3ccc(C)cc3)c(Cl)cc21	none (no result: D3 antag)
Cc1cccc(S(=O)(=O)c2cn(Cc3ccc(F)cc3)c3cc(N4CCOCC4)c(F)cc3c2=O)c1	none (no result: D3 antag)
O=C(CC12CC3CC(CC(C3)C1)C2)N1CCCC1	none
COc1ccc(CNC(=O)N2CCc3nc(Nc4cc(OC)c(OC)c(OC)c4)ncc3C2)cc1	none
Cc1ccc2c(c1)c1c(n2CC(O)Cn2nc(C)c(Br)c2C)CCCC1 (stereo unspecified)	HepG2 tox 20µM, TGFb inhibitor inconclusive
COc1cc(OC)c(NC(=O)c2noc3c2CSc2ccccc2-3)cc1Cl	D3 ag 34.4 (no result: S2 tox, ATXN2 expr inh, D3 antag)
CCc1ccccc1N(C)C	TGFb inhibitor inconclusive (no result: S2 tox, ATXN2 expr inh, D3 ag, D3 antag)
CN(C)c1nc(Nc2ccc(F)cc2)nc(Oc2ccc(F)cc2)n1	TGFb inhibitor inconclusive (no result: ATXN2 expr inh)
O=C(NCCN1CCN(S(=O)(=O)c2ccccc2)CC1)C(=O)Nc1ccc(F)cc1	none
CCOCCCNC(=S)NNC(=O)CCn1nc(C)c(Br)c1C	D3 antag -97.1
CCc1[nH]nc2c1C1(CCOC1C)C(C#N)=C(N)O2 (stereo unspecified)	D3 antag -57
COc1ccc(SCC(=O)Nc2ccc(N3CCN(C)CC3)c(F)c2)cc1	D3 antag -56
O=C(Nc1ccc(S(=O)(=O)N2CCCC2)cc1)c1ccc([N+](=O)[O-])o1	HepG2 tox 13µM, TGFb inhibitor inconclusive, ATXN2 expr inh inconclusive, D3 antag inconclusive (no result: S2 tox)

High-throughput results deposited in PubChem by National Center for Advancing Translational Sciences (NCATS).
